The assay is described as follows: PubChem AID 651827. The note with it: Ricerca radioligand binding panel, percent inhibition, at 10 µM, stronger effect = higher value.

Usually inhibition stands for the relative decrease from the control value, in per cent. Consider `CS(=O)(=O)N(CC(=O)NCC1CC1)c1cc(C(F)(F)F)ccc1Cl`, for which the inhibition was -9%. Also, for the setting “Adenosine A2A binding”, the inhibition was -8%. The inhibition (Adenosine A3 binding) is 1%. Moreover, the inhibition (EGF receptor binding) was 14%. For the same compound, the inhibition (IL-1 receptor binding) was determined as 15%. For the same compound, where the note is “L-type Ca benzothiazepine site”, the inhibition was found to be 48%. For the same compound, the inhibition (L-type Ca dihydropyridine site) was 36%. Moreover, the inhibition (Melatonin MT1 binding) was 16%. In addition, the inhibition (PAF receptor binding) came to 15%. For the setting “Purinergic P2Y binding”, the inhibition was found to be 20%. For the same compound, the inhibition (Serotonin transporter binding) was determined as 15%. Also, the inhibition (Thyroid hormone binding) was found to be 16%. The inhibition (hERG binding) was -2%.

For the origin of these results see PubChem BioAssay AID651827 (Vanderbilt Specialized Chemistry Center, 2012).
